Common to all, as to details: modulator concentration 10 µM
The subject of assay [1] is RAW-Dual (murine macrophage reporter line). The assay is described as follows: NF-kB reporter (SEAP) activity fold change vs agonist alone; higher = enhanced NF-kB activity. Put shortly: (§1)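 Compound reached 10 μM final in each well by pin transfer, onto RAW-Dual murine macrophage reporter cells seeded at 50 000 per well in 384-well plates. After 1 hour at 37 °C, the cells were stimulated overnight with a PRR agonist. SEAP in the supernatant was read with QUANTI-Blue at 620 nm absorbance for NF-κB, and Lucia luciferase was read with QUANTI-Luc luminescence for IRF. Each signal was turned into fold change against the mean agonist-only control on the same plate, and two replicate plates were averaged with propagated errors.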

Assay [2] shares this test system. Briefly: IRF reporter (Lucia luciferase) activity fold change vs agonist alone; higher = enhanced IRF activity. In a few lines: as §1
Assay [3] has the same test system. Briefly: viability score (confluency relative to resting cells, overnight) (fraction); higher = more viable, active = viable (0.7 or more). Put shortly:
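Confluency was the readout: RAW-Dual macrophages were imaged with IncuCyte after an overnight exposure to compound at 10 μM final. IncuCyte software produced two masks over all imaged wells. The viability score expresses confluency against resting cells, and both masks had to exceed 70% of resting cells for a compound to meet the cutoff.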

Where [4] appears, read: agonist: CpG ODN 1826 0.5 ug/mL.

± gives the standard deviation.

For `CCN(CC)c1ccc(C=C(C#N)c2n[nH]c(N)c2C#N)c(OC)c1`, the NF-kB reporter in assay [1] (setting [4]) worked out at 1.43 ± 0.16; in assay [1] (agonist: LPS 0.1 ug/mL) it was 0.885 ± 0.095; in assay [1] (agonist: MPLA […]) it was 0.976 ± 0.092. The IRF reporter in assay [2] (agonist: 3'3'-cGAMP 10 ug/mL) came out at 0.577 ± 0.036; in assay [2] (agonist: LPS 0.1 ug/mL), 0.865 ± 0.12; in assay [2] (agonist: MPLA […]), 1.18 ± 0.15. The viability score in assay [3] is 1.02 (active).

As for `O=C(O)C(=O)O.c1ccc(SCCc2ccncc2)cc1`, the results for the NF-kB reporter in assay [1] (setting [4]), in assay [1] (agonist: LPS 0.1 ug/mL) and in assay [1] (agonist: MPLA […]) were 1.06 ± 0.12, 1.04 ± 0.076 and 1 ± 0.056, respectively. Further, the figures for the IRF reporter in assay [2] (agonist: 3'3'-cGAMP 10 ug/mL), in assay [2] (agonist: LPS 0.1 ug/mL) and in assay [2] (agonist: MPLA […]) were 1.05 ± 0.24, 1.07 ± 0.09 and 1.19 ± 0.17, respectively. In assay [3], the viability score was 1 (active).

Take `COc1ccc(NC(=O)CCn2nc(C)nc2C)cc1`: the NF-kB reporter in assay [1] (setting [4]) came to 1.04 ± 0.099; in assay [1] (agonist: LPS 0.1 ug/mL), 1.07 ± 0.085; in assay [1] (agonist: MPLA […]), 0.963 ± 0.12. Further, the IRF reporter in assay [2] (agonist: 3'3'-cGAMP 10 ug/mL) was determined as 0.961 ± 0.049; in assay [2] (agonist: LPS 0.1 ug/mL) it was 1.09 ± 0.068; in assay [2] (agonist: MPLA […]), 1.01 ± 0.12. Besides, the viability score in assay [3] is 1 (active).

For `COC(=O)c1ccc(N2C(=O)c3ccc(Oc4cccc([N+](=O)[O-])c4)cc3C2=O)cc1`, the NF-kB reporter turned out to be 0.969 ± 0.085 in assay [1] (setting [4]), 0.923 ± 0.079 in assay [1] (agonist: LPS 0.1 ug/mL) and 1.06 ± 0.11 in assay [1] (agonist: MPLA […]). The figures for the IRF reporter in assay [2] (agonist: 3'3'-cGAMP 10 ug/mL), in assay [2] (agonist: LPS 0.1 ug/mL) and in assay [2] (agonist: MPLA […]) were 0.994 ± 0.031, 1.33 ± 0.17 and 1.71 ± 0.19, respectively. Besides, the viability score in assay [3] was 1.02 (active).

As to `COc1ccc(S(=O)(=O)Nc2ccc(Oc3ccccc3)cc2)cc1`, the NF-kB reporter in assay [1] (setting [4]) is 1.04 ± 0.18; in assay [1] (agonist: LPS 0.1 ug/mL), 1.02 ± 0.11; in assay [1] (agonist: MPLA […]), 2.55 ± 1.5. Also, the results for the IRF reporter in assay [2] (agonist: 3'3'-cGAMP 10 ug/mL), in assay [2] (agonist: LPS 0.1 ug/mL) and in assay [2] (agonist: MPLA […]) were 0.972 ± 0.033, 1.17 ± 0.13 and 1.21 ± 0.2, respectively. For the same compound, in assay [3], the viability score is 1.01 (active).

With `CN(CCO)c1ccc2nonc2c1[N+](=O)[O-]`, the NF-kB reporter in assay [1] (setting [4]) amounted to 1.39 ± 0.085; in assay [1] (agonist: LPS 0.1 ug/mL), 1.18 ± 0.11; in assay [1] (agonist: MPLA […]) it was 1.33 ± 0.087. Moreover, the results for the IRF reporter in assay [2] (agonist: 3'3'-cGAMP 10 ug/mL), in assay [2] (agonist: LPS 0.1 ug/mL) and in assay [2] (agonist: MPLA […]) were 0.886 ± 0.034, 1.28 ± 0.086 and 0.996 ± 0.088, respectively. Moreover, in assay [3], the viability score was 1 (active).

Take `CCN(CCO)CCCOc1ccc2c(Nc3cc(CC(=O)Nc4cccc(F)c4)n[nH]3)ncnc2c1`: the NF-kB reporter was 0.703 ± 0.17 in assay [1] (setting [4]), 0.902 ± 0.23 in assay [1] (agonist: LPS 0.1 ug/mL) and 0.893 ± 0.098 in assay [1] (agonist: MPLA […]). In addition, the IRF reporter was found to be 0.982 ± 0.03 in assay [2] (agonist: 3'3'-cGAMP 10 ug/mL), 1.25 ± 0.25 in assay [2] (agonist: LPS 0.1 ug/mL) and 1.18 ± 0.12 in assay [2] (agonist: MPLA […]). The viability score in assay [3] was 0.951 (active).

For the compound `Cc1nc2n(c(=O)c1CCN1CCC(c3noc4cc(F)ccc34)CC1)CCCC2`, the NF-kB reporter was 0.741 ± 0.18 in assay [1] (setting [4]), 0.982 ± 0.09 in assay [1] (agonist: LPS 0.1 ug/mL) and 0.915 ± 0.06 in assay [1] (agonist: MPLA […]). Moreover, the results for the IRF reporter in assay [2] (agonist: 3'3'-cGAMP 10 ug/mL), in assay [2] (agonist: LPS 0.1 ug/mL) and in assay [2] (agonist: MPLA […]) were 0.891 ± 0.036, 1.13 ± 0.3 and 1.03 ± 0.13, respectively. The viability score in assay [3] is 1.01 (active).

For the compound `CNCCC[C@]12CC[C@H](c3ccccc31)c1ccccc12` [Prestw-346], the figures for the NF-kB reporter in assay [1] (setting [4]), in assay [1] (agonist: LPS 0.1 ug/mL) and in assay [1] (agonist: MPLA […]) were 0.726 ± 0.082, 0.842 ± 0.063 and 0.93 ± 0.095, respectively. Also, the values for the IRF reporter in assay [2] (agonist: 3'3'-cGAMP 10 ug/mL), in assay [2] (agonist: LPS 0.1 ug/mL) and in assay [2] (agonist: MPLA […]) were 1.12 ± 0.07, 1.41 ± 0.14 and 1.59 ± 0.26, respectively. The viability score in assay [3] is 0.962 (active).

Consider `CC(=O)N1CC(c2ccc(OC(C)C)cc2)CC1=O` (configuration not stated), for which the results for the NF-kB reporter in assay [1] (setting [4]), in assay [1] (agonist: LPS 0.1 ug/mL) and in assay [1] (agonist: MPLA […]) were 1.07 ± 0.23, 1.04 ± 0.084 and 0.961 ± 0.088, respectively. In addition, the figures for the IRF reporter in assay [2] (agonist: 3'3'-cGAMP 10 ug/mL), in assay [2] (agonist: LPS 0.1 ug/mL) and in assay [2] (agonist: MPLA […]) were 1.05 ± 0.03, 1.22 ± 0.15 and 1.36 ± 0.16, respectively. The viability score in assay [3] was 0.999 (active).

As to `COc1ccc(CC(=O)Nc2ccc(C)c(N3CCCCC3=O)c2)cc1OC`, the NF-kB reporter worked out at 1.42 ± 0.34 in assay [1] (setting [4]), 1.18 ± 0.09 in assay [1] (agonist: LPS 0.1 ug/mL) and 1.06 ± 0.071 in assay [1] (agonist: MPLA […]). In addition, the IRF reporter worked out at 0.937 ± 0.059 in assay [2] (agonist: 3'3'-cGAMP 10 ug/mL), 0.98 ± 0.14 in assay [2] (agonist: LPS 0.1 ug/mL) and 1.06 ± 0.12 in assay [2] (agonist: MPLA […]). Moreover, the viability score in assay [3] is 1 (active).

Turning to `CC(=O)N1CCC(Cn2ccc3cccnc32)CC1`, the NF-kB reporter in assay [1] (setting [4]) was determined as 1.04 ± 0.078; in assay [1] (agonist: LPS 0.1 ug/mL), 1.02 ± 0.11; in assay [1] (agonist: MPLA […]), 0.996 ± 0.048. Further, the IRF reporter is 0.949 ± 0.035 in assay [2] (agonist: 3'3'-cGAMP 10 ug/mL), 0.957 ± 0.056 in assay [2] (agonist: LPS 0.1 ug/mL) and 1.02 ± 0.11 in assay [2] (agonist: MPLA […]). Further, the viability score in assay [3] was 0.994 (active).

Take `O=C(Nc1nccs1)c1ccc2c(c1)C(=O)N(C1CCCCC1)C2=O`: the NF-kB reporter in assay [1] (setting [4]) was 1.09 ± 0.086; in assay [1] (agonist: LPS 0.1 ug/mL) it was 1.05 ± 0.096; in assay [1] (agonist: MPLA […]), 0.878 ± 0.052. Further, the IRF reporter in assay [2] (agonist: 3'3'-cGAMP 10 ug/mL) turned out to be 0.979 ± 0.032; in assay [2] (agonist: LPS 0.1 ug/mL), 1.57 ± 0.22; in assay [2] (agonist: MPLA […]), 1.21 ± 0.21. Further, the viability score in assay [3] is 1 (active).

`CN(C)CCC(c1ccccc1)c1ccccn1.O=C(O)/C=C\C(=O)O` (configuration not stated): the NF-kB reporter came out at 0.373 ± 0.016 in assay [1] (setting [4]), 0.227 ± 0.018 in assay [1] (agonist: LPS 0.1 ug/mL) and 0.65 ± 0.036 in assay [1] (agonist: MPLA […]). The IRF reporter in assay [2] (agonist: 3'3'-cGAMP 10 ug/mL) stood at 0.0231 ± 0.0026; in assay [2] (agonist: LPS 0.1 ug/mL), 0.0283 ± 0.0046; in assay [2] (agonist: MPLA […]), 0.0354 ± 0.0064. In assay [3], the viability score was 0.377 (inactive).

For `CC(C(=O)O)c1ccc2c(c1)CC(=O)c1ccccc1S2` (configuration not stated), the NF-kB reporter was found to be 1.19 ± 0.18 in assay [1] (setting [4]), 1.19 ± 0.43 in assay [1] (agonist: LPS 0.1 ug/mL) and 0.977 ± 0.06 in assay [1] (agonist: MPLA […]). Also, the figures for the IRF reporter in assay [2] (agonist: 3'3'-cGAMP 10 ug/mL), in assay [2] (agonist: LPS 0.1 ug/mL) and in assay [2] (agonist: MPLA […]) were 1.03 ± 0.032, 1.26 ± 0.42 and 1.22 ± 0.13, respectively. Besides, in assay [3], the viability score was 0.988 (active).

Take `CCCCNCCCCOc1ccc(C)cc1C(C)(C)C`: the NF-kB reporter in assay [1] (setting [4]) is 0.441 ± 0.12; in assay [1] (agonist: LPS 0.1 ug/mL) it was 0.167 ± 0.036; in assay [1] (agonist: MPLA […]), 1.38 ± 0.048. Also, the figures for the IRF reporter in assay [2] (agonist: 3'3'-cGAMP 10 ug/mL), in assay [2] (agonist: LPS 0.1 ug/mL) and in assay [2] (agonist: MPLA […]) were 0.0798 ± 0.034, 0.201 ± 0.056 and 2.6 ± 0.65, respectively. Also, the viability score in assay [3] was 0.0697 (inactive).

These data come from the supplement of paper PMC10646978.
